Source: PubChem BioAssay
Sampled rows, rich in hits. Any-hit rate of the full collection: about 3.4%.
GCN5L2 inh: qHTS Assay for Inhibitors of GCN5L2 | Histone acetyltransferase KAT2A (Homo sapiens), Q92830 | GCN5L2 HAT assay, ThioGlo1 CoA-SH fluorescence | Potency, µM (series often up to 58.9 µM), for the others: top-dose activity change, negative = inhibition, most hits filed as inhibitors | hit rate 0.21% among 390,000 | AID 504327, 2011; also: % is scaled to controls: 0 for no effect and ±100 for the full control effect
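Titration-based screen in which CoA formation is detected via maleimide probe ThioGlo1 (50uM) turning fluorescent on thiol reaction; substrates H3(1-25) 75uM and acetyl-CoA 70uM, GCN5L2 20nM, 20 min incubation at room temperature.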
Mito fusion yeast: qHTS Assay for Small Molecule Inhibitors of Mitochondrial Division or Activators of Mitochondrial Fusion; S. cerevisiae fusion-defective mutant growth rescue, CellTiterGlo 48 h; Potency, µM (series often up to 46.1 µM), for the others: at the top dose growth rescue (activation), most hits filed as activators; hit rate 0.23% among 320,000; AID 485298, 2010; also: % of control where 0% means no effect; nearly all actives have a fitted effect of over 45% in size
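Yeast fusion mutant, YPEG (non-fermentable carbon), compound, 48 h at 37C non-permissive; CellTiterGlo added, 10 min RT, luminescence read. Rescued growth = division inhibition.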
GLS inh: qHTS for Inhibitors of Glutaminase (GLS) | Glutaminase kidney isoform, mitochondrial (Homo sapiens), O94925 | GLS enzymatic activity, qHTS titration | Potency, µM (top dose mostly 45.5 µM), for the others: at the top dose activity change, negative = inhibition, most hits filed as inhibitors | hit rate 0.21% among 410,000 | AID 624170, 2012; also: % is scaled to controls: 0 for no effect and ±100 for the full control effect
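Enzyme dispensed in phosphate buffer (45 mM, pH 8.2, 0.02% Tween-20), compounds pinned in, then 1 mM L-glutamine solution and the glutamate oxidase–HRP–Amplex Red mix added; fluorescence read immediately and again after 30 min at room temperature.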
PKM2 activator: qHTS Assay for Activators of Human Muscle isoform 2 Pyruvate Kinase. Pyruvate kinase PKM (Homo sapiens), P14618. purified PKM2, Kinase-Glo ATP luminescence, activation; response scale: 0% is enzyme alone, no compound. Potency, µM (highest dose often 57.5 µM), for inactives: at the highest dose activation, usual class: activators. hit rate 0.34% among 260,000; also: % is scaled to controls: 0 for no effect and ±100 for the full control effect; nearly all actives have a fitted effect of over 55% in size
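Purified hPK-M2 (>95%) run at intermediate activity with 0.1 mM ADP and 0.5 mM PEP in 50 mM imidazole pH 7.2, KCl, MgCl2; 1 h room temperature. ATP formed read by Kinase-Glo luminescence; normalized to uninhibited and no-enzyme controls.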
PLK1 PBD block: qHTS for Inhibitors of PLK1-PDB (polo-like kinase 1 - polo-box domain): Primary Screen | hit rate 2.8% among 360,000 | Potency, µM, without a hit: max response, negative = inhibition, actives largely listed as inhibitors | Plk1 PBD binding of FITC phosphopeptide, fluorescence polarization | Serine/threonine-protein kinase PLK1 (Homo sapiens), P53350; also: series mostly up to about 57 µM; % is scaled to controls: 0 for no effect and ±100 for the full control effect; nearly all actives have a fitted effect of over 65% in size
Target sequence (P53350 whole entry, looked up, the tested form may be a part): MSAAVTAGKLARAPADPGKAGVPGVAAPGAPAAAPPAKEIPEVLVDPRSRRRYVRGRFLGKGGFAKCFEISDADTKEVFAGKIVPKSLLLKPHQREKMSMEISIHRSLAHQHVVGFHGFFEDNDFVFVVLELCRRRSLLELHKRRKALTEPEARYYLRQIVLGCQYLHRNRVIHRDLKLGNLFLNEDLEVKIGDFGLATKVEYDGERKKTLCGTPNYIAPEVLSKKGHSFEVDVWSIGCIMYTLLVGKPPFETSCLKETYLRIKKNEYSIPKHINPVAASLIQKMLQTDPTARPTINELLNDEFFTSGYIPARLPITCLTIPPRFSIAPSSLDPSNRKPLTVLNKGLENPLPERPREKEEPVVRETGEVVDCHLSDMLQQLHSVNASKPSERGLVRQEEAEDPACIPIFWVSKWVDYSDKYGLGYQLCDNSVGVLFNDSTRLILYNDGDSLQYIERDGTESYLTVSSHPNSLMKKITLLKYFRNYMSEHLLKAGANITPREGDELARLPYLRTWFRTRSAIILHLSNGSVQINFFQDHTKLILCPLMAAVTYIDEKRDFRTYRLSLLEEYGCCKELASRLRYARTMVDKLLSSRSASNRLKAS
VDR inh: Inhibitors of the vitamin D receptor (VDR): qHTS; Vitamin D3 receptor (Homo sapiens), P11473; VDR-SRC2-3 peptide fluorescence polarization, 2 h; Potency, µM, for inactives: max response, negative = inhibition, hits mostly inhibitors; hit rate 0.93% among 400,000; AID 504847, 2011; also: % is scaled to controls: 0 for no effect and ±100 for the full control effect
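The screen uses fluorescence polarization to detect compounds that interfere with recruitment of the SRC2-3 coactivator peptide to VDR; plates are read after 2 h at room temperature.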
Numbers without * were called inactive; [ ] = another dose, or the depositor's remark. Calls follow the shape of the dose curve; as a rule, active = well fitted curve in the direction sought with a large enough effect; inconclusive = small, poorly fitted or top-dose-only effect, or another doubt; inactive = no such curve, though single readings can be large; an effect the other way counts as inactive or inconclusive. Potency is read from the fitted curve at half-maximal effect.

What do the screens show for `O=C(COc1ccc(Cl)cc1)OCCNC12CC3CC(CC(C3)C1)C2`?
GCN5L2 inh: 2.1%; GLS inh: 8.5%; VDR inh: -0.8%

What do the screens show for `CCOc1cc(/C=N/Nc2nncc(-c3ccccc3)n2)ccc1O`?
GCN5L2 inh: -12.9%; Mito fusion yeast: 7.1%; GLS inh: 0.0%; PKM2 activator: -3.3%; PLK1 PBD block: 15µM*; VDR inh: -10.5%

What do the screens show for `CNc1nc(C)c([N+](=O)[O-])c(Nc2ccc(OC)cc2)n1`?
GCN5L2 inh: -8.0%; Mito fusion yeast: -0.7%; GLS inh: inconclusive; PKM2 activator: -9.1%; PLK1 PBD block: 11.9µM*; VDR inh: inconclusive

Results for CCN1/C(=C2\C(=O)N(C)C(=S)N2c2ccccc2)C=Cc2ccccc21 ?
GCN5L2 inh: -10.2%; Mito fusion yeast: -7.6%; GLS inh: inconclusive; PKM2 activator: -25.5%; PLK1 PBD block: -19.6%; VDR inh: 9.2%

Results for O=C(Nc1ccccc1N1CCCC1)c1ccc([N+](=O)[O-])o1 ?
GCN5L2 inh: -0.3%; Mito fusion yeast: -9.5%; GLS inh: 13.0%; PKM2 activator: -5.3%; PLK1 PBD block: -8.0%; VDR inh: 32.3%

What do the screens show for `Cc1cccc(NC(=O)c2ccc(C)c(S(=O)(=O)N3CCCCC3)c2)n1`?
GCN5L2 inh: -15.3%; Mito fusion yeast: -0.6%; GLS inh: 3.4%; PLK1 PBD block: -9.6%; VDR inh: -3.7%

How did CCCn1ncc(CN2CCC(n3nccc3NC(=O)c3ccccc3OC)CC2)c1C do in these assays?
GCN5L2 inh: -1.8%; Mito fusion yeast: 0.9%; GLS inh: 7.4%; PLK1 PBD block: 2.7%; VDR inh: -8.8%

What do the screens show for `Oc1ccc(/C=N/n2c(-c3ccccc3)n[nH]c2=S)cc1Br`?
GCN5L2 inh: -22.0%; Mito fusion yeast: 2.0%; GLS inh: -8.2%; PKM2 activator: -0.7%[11.5 µM]; PLK1 PBD block: -4.6%; VDR inh: -6.2%

How did CC(CNCC1CCCO1)COc1cccc2ccccc12 (stereo unspecified) do in these assays?
GCN5L2 inh: 0.1%; Mito fusion yeast: 6.4%; GLS inh: 8.4%; PKM2 activator: -3.3%; PLK1 PBD block: 1.1%; VDR inh: 3.7%

What do the screens show for `O=C(Cc1ccccc1)Nc1ccc(Br)c(Cl)c1`?
GCN5L2 inh: -7.6%; Mito fusion yeast: 14.1µM*; GLS inh: -0.3%; PKM2 activator: -18.5%; PLK1 PBD block: -3.6%; VDR inh: -9.9%

What do the screens show for `COCCn1c(SCC(=O)c2ccc(C)cc2C)nc2cc(C(=O)NC3CCCC3)ccc2c1=O`?
GCN5L2 inh: -14.6%; GLS inh: 5.3%; VDR inh: 14.1%

How did C=CCSc1nc2ccsc2c(=O)n1-c1cccnc1 do in these assays?
GCN5L2 inh: -9.3%; Mito fusion yeast: inconclusive; GLS inh: -1.3%; PKM2 activator: -0.2%; PLK1 PBD block: 26.7µM*; VDR inh: -16.0%

Results for Cc1cc2nc(/C(C#N)=C/c3ccncc3)[nH]c2cc1C ?
GCN5L2 inh: -9.1%; Mito fusion yeast: 6.1%; GLS inh: 14.1%; PKM2 activator: -4.6%; PLK1 PBD block: 26.7µM*; VDR inh: 22.4µM*

Results for Cc1ccc2oc(C(=O)N3CCN(c4cccc(C)n4)CC3)c(C)c2c1 ?
GCN5L2 inh: -7.9%; Mito fusion yeast: 4.3%; GLS inh: -9.1%; PKM2 activator: -6.5%; PLK1 PBD block: 26.7µM*; VDR inh: inconclusive

How did O=C(O)Cc1cc2ccccc2nc1C(=O)O do in these assays?
GCN5L2 inh: -5.5%; VDR inh: 5.5%

Results for CCCSc1cc(NCCOC(C)=O)c([N+](=O)[O-])c2nonc12 ?
GCN5L2 inh: 7.2%; Mito fusion yeast: 20.3%; GLS inh: 0.8%; PKM2 activator: 9.2%; PLK1 PBD block: inconclusive; VDR inh: inconclusive
